The source of these data is PubChem BioAssay AID1942 (Johns Hopkins Ion Channel Center, 2009).

SMILES strings stand for the structures. Out of some 2,400 compounds screened, about 580 (24%) were called active. Only a sample is shown. A number with no mark means an inactive call.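 How the source made its calls: active means activity change at or above the mean plus 3 SD of buffer wells without dofetilide, per plate; inactive means the rest.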

Chain of Potassium voltage-gated channel subfamily KQT member 2 (Rattus norvegicus) (O88943 whole entry, looked up): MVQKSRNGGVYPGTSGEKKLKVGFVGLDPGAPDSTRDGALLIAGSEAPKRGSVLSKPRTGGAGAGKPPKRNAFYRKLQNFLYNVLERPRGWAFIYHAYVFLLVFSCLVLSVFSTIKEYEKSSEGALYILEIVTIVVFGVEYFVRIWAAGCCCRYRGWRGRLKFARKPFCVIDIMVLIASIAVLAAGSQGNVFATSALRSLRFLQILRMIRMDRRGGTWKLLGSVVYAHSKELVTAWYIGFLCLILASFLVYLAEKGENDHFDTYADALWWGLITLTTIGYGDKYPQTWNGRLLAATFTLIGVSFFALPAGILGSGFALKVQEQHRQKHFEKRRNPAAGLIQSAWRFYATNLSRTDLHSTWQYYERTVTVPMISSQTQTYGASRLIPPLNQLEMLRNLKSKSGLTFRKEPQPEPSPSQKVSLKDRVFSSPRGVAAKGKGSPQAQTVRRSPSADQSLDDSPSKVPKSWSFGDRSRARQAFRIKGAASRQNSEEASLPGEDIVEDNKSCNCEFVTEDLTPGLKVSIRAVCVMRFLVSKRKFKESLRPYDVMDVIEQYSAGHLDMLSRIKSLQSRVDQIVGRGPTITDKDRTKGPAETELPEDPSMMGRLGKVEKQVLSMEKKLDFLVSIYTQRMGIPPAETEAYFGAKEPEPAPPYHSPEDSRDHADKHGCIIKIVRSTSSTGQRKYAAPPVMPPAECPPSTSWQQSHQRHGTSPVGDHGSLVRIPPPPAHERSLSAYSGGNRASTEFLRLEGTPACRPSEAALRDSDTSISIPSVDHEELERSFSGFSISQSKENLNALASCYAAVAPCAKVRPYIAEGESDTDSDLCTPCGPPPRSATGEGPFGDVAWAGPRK

The test has as its target Potassium voltage-gated channel subfamily KQT member 2 (Rattus norvegicus) (UniProt O88943). Description: KCNQ2 potentiation in CHO cells – cell-based, FluxOR thallium flux, counter-screen for hERG block protector project, confirmation (AID 1942).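 Further: normalized value minus buffer-control mean plus three SD of buffer wells.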 As to conditions: FluxOR thallium flux fluorescence, at 10 µM, active compounds read high.
With `Cc1ccc(C)n1-n1c(C)nc2scc(-c3ccccc3)c2c1=O`, the activity change, less the hit threshold was -30.9%.

With `O=C(COc1nsnc1N1CCOCC1)Nc1ccc(Cl)cc1`, the activity change, less the hit threshold is -17.5%. Regarding `Cc1ccc(C(=O)NC(=S)N(C)C2CCCCC2)cc1`, the activity change, less the hit threshold was 5.4% (active).

With `Cc1cc(Cl)c(S(N)(=O)=O)cc1OCC(=O)NC1CCCCC1`, the activity change, less the hit threshold was -7.9%. As for `FC(F)c1nnc2c(Cl)cc(C(F)(F)F)cn12`, the figure is -8%; as for `O=C(CCn1c(=S)[nH]c2cc3c(cc2c1=O)OCO3)NCc1ccc(Cl)cc1`, -10.2%; as for `O=C(C[n+]1ccccc1)N/N=C/c1ccc(Cl)c(Cl)c1`, -28.9%. Then `O=C(CSc1nc2ccccc2o1)NCc1n[nH]c(=O)c2ccccc12`, with -12.3%. Then `CCCc1nnc(NC(=O)CN2CCOCC2)s1`, with -18.7%. Consider `Cc1cc(-c2csc3nc[nH]c(=S)c23)cc(C)c1C`, for which the activity change, less the hit threshold is 33.7% (active). Then `COc1ccccc1C(=O)NNC(=O)C(=O)NCc1ccccc1`, with 18.8% (active); and `CCCOc1ccc(C(=O)N(CC(C)C)c2c(N)n(Cc3ccccc3)c(=O)[nH]c2=O)cc1`, with -17.9%; and `O=C(NC(=S)NCc1ccc(-c2nc3ccccc3s2)cc1)c1ccco1`, with -16%.

Consider `CCOc1ccc(C(C)NC(=S)NC2CCCCC2)cc1` (centres undefined), for which the activity change, less the hit threshold is 9.5% (active).

Consider `COc1ccc(C(=O)NC(=S)N2CCC(C)CC2)cc1`, for which the activity change, less the hit threshold is -13.2%.

Turning to `COc1cccc2sc(Nc3nnc(-c4cccs4)o3)nc12`, the activity change, less the hit threshold was 53.9% (active). As for `O=C(NC(=S)Nc1cccnc1)c1cc2ccccc2o1`, the figure is 10.1% (active); as for `Cc1ccc(NC(=O)c2c([N+](=O)[O-])c(C(C)(C)C)nn2C)cc1`, -17.2%; as for `O=C(NCc1cccc(Cl)c1)c1ccncc1`, -23.6%.

On to `O=C(NC(=S)Nc1ccccc1)c1cccs1`, for which the activity change, less the hit threshold is 3.3% (active). Then `Cc1ccc(/C(O)=C2\C(=O)C(=O)N(Cc3cccnc3)C2c2ccccc2[N+](=O)[O-])cc1` (centres undefined), with -16%. With `COc1cccc(N2CCN(CC(=O)NC(=O)NCc3ccco3)CC2)c1`, the activity change, less the hit threshold is -11.4%. With `Cc1ccc(C(=O)NC(C)c2ccc(C)c(C)c2)s1` (centres undefined), the activity change, less the hit threshold was 24.3% (active). In the case of `O=C(Nc1ccc(-c2csc(Nc3cccc(C(F)(F)F)c3)n2)cc1)c1ccccc1`, the activity change, less the hit threshold is -23.8%.

`CCOC(=O)Cc1csc(NC(=S)NC(=O)c2ccc(Cl)cc2)n1`: the activity change, less the hit threshold is -7.1%. Then `COC(=O)c1ccc(C(=O)NC(=S)Nc2nc3c(s2)CCCC3)cc1`, with 16% (active); and `Cc1ccc(Cl)cc1NC(=O)COC(=O)c1ccccc1O`, with -21.1%; and `CC(NS(=O)(=O)c1ccccc1)C(N)=O` (centres undefined), with -21.1%. As to `COc1cc(OC)cc(C(=O)NC(=S)N2CCCCCC2)c1`, the activity change, less the hit threshold is -13.9%. As to `Cc1nnc(SCC2=C(C(=O)O)N3C(=O)C(NC(=O)Cn4nc(C(F)F)cc4C)C3SC2)s1` (centres undefined), the activity change, less the hit threshold was -16.5%. Then `Cc1ccc(/C=C/C(=O)c2ccccc(=O)c2O)c(C)c1`, with 40.1% (active). Then `COc1ccc(C(=O)c2oc3ccccc3c2N)cc1`, with -8.5%; and `O=C(/C=C/c1ccccc1)CC(=O)c1ccccc1O`, with -15.2%. For the compound `Cc1ccc(O)c(Sc2cc(C)ccc2O)c1`, the activity change, less the hit threshold is 2% (active). Then `Cc1ccc(-n2nc3ccc(N)cc3n2)c(C)c1`, with -29.1%.

Take `O=C(COc1cccc(-n2cnnn2)c1)Nc1ccc([N+](=O)[O-])cc1`: the activity change, less the hit threshold was -13.3%.

Turning to `O=C(/C=C/c1ccccc1)Nc1ccc(C(=O)N2CCCCC2)cc1`, the activity change, less the hit threshold is -11.4%. As to `O=c1c(-c2ccccc2)nc(-c2ccccc2)cn1O`, the activity change, less the hit threshold was 65.1% (active). As for `Nc1cc(N)nc(SCc2cc(=O)oc3cc4c(cc23)CCC4)n1`, the figure is -20.8%; as for `COC(=O)c1ccc(/C=C/c2ccc3cccc(OC)c3n2)cc1`, -22.1%; as for `COc1ccc(NC(=O)c2ccc(COCC(F)(F)C(F)F)cc2)cc1`, -19.7%. Then `CCOC(=O)C1=C(c2ccccc2)NC(=O)NC1c1ccc(OC)c(OC)c1` (centres undefined), with -25.1%; and `Cc1[nH]n(-c2cccc3ccccc23)c(=O)c1/C=N/c1sc2c(c1C#N)CCC2`, with -0.6%; and `O=C(NC(=S)N1CCCC1)c1ccc(Cl)cc1`, with 4.3% (active).

Consider `Cc1cc(SCC(=O)c2cccc([N+](=O)[O-])c2)nc(=O)[nH]1`, for which the activity change, less the hit threshold was -15.5%. Regarding `Cc1ccc2c(c1)C1CN(C)CCC1N2C(=S)NC(=O)c1ccc(Br)cc1` (centres undefined), the activity change, less the hit threshold was -7%.

`O=C(CCC1CCCC1)NNC(=O)c1cccc(Cl)c1`: the activity change, less the hit threshold was 11.7% (active).

Consider `O=C(COc1ccc2c3c(c(=O)oc2c1)CCC3)NCC1CCC(C(=O)O)CC1` (centres undefined), for which the activity change, less the hit threshold was -17.1%. As for `CCOC(=O)c1c(C)[nH]c(C)c1S(=O)(=O)N1CCCCC1`, the figure is -11%. On to `CC(C)(C)c1ccc(C(=O)NC(=S)N2CCCCCC2)cc1`, for which the activity change, less the hit threshold is 18.8% (active). Then `Oc1ccc(N=Nc2ccccc2-c2nn[nH]n2)c(O)c1`, with -0.7%; and `O=C(N/N=C/c1ccc(OC(F)F)cc1)C1=COCCO1`, with -10.9%; and `Cc1nn(-c2ccccc2)c(N2CCCC2)c1/C=N/O`, with -13.5%. As for `CCc1nnc(NC(=O)c2cccc(S(=O)(=O)N3CCN(c4ccccc4)CC3)c2)s1`, the figure is -21.2%; as for `CN(Cc1ccccc1)C1CCN(Cc2ccccc2[N+](=O)[O-])CC1`, -15.5%. Turning to `CCN(CC)c1ccc(NC(=S)NC(=O)c2ccco2)cc1`, the activity change, less the hit threshold is 35.9% (active).

`CCCN(C(=O)c1ccco1)c1nnc(-c2ccncc2)s1`: the activity change, less the hit threshold is -7.4%. As for `CN1C(=O)NC(c2cccc([N+](=O)[O-])c2)C2=C1CC(C)(C)CC2=O` (centres undefined), the figure is -22.1%; as for `CCOC(=O)CP(=O)(c1ccccc1)c1ccccc1`, -20%; as for `O=C(CSc1ccccc1)N1CCN(S(=O)(=O)c2cccs2)CC1`, -6.8%. Then `CC(C)CSC1=NSC2=NC(=O)/C(=C\c3ccccc3)C(=N)N12`, with 1.1% (active); and `CCOc1ccc(NC(=O)c2ccc3c(c2)CCN3S(C)(=O)=O)cc1`, with -27.8%. Consider `O=C(CNC(=O)c1ccccc1)NCc1ccc(Cl)cc1`, for which the activity change, less the hit threshold was -10.7%. Then `COc1ccccc1-n1cnc2cc(NS(=O)(=O)c3ccc(Br)cc3)ccc21`, with -25.5%; and `COc1ccc(C(=O)N2CCN(Cc3ccc4c(c3)OCO4)CC2)cc1[N+](=O)[O-]`, with -19.3%. As for `O=C(COc1ccc(Cl)cc1Cl)NC(=S)N1CCCc2ccccc21`, the figure is -13.8%. Then `Oc1c(Br)cc(Br)cc1C=Nc1cccc2ncccc12`, with 30.9% (active). `Clc1ccc(Nc2nc3cccnc3s2)cc1`: the activity change, less the hit threshold is -20.7%. As for `O=c1ccn(Cc2ccc(F)cc2)c2ccnc(C(F)(F)F)c12`, the figure is -16.3%; as for `O=C(NC(=S)N1CCc2ccccc21)c1ccco1`, 0.6% (active); as for `O=C(COc1ccc(Br)cc1Br)NC(=S)N1CCCc2ccccc21`, -16.8%. Turning to `CC(C)(C)c1ccc(C(=O)NC(=S)Nc2nc3c(s2)CCCC3)cc1`, the activity change, less the hit threshold was 10% (active). As for `CCOC(=O)c1c(-c2ccccc2)csc1NC(=S)NC`, the figure is 19% (active); as for `C=CCn1c(O)c(N=NC(=S)Nc2ccc(OC)cc2)c2ccccc21`, 25% (active). Then `O=C(CN1C(=O)COc2ccccc21)NNC(=O)Nc1ccccc1F`, with -21.5%; and `O=C(COC(=O)c1cc(S(=O)(=O)NCc2ccccc2)ccc1O)NCc1ccccc1`, with -13.2%; and `COc1ccc(C(CC(=O)N2CCOCC2)c2c(O)cc(OC)cc2OC)cc1` (centres undefined), with -14.7%. As for `Cc1ccc(N=Cc2cc(Br)cc(Cl)c2O)cc1`, the figure is 5.8% (active); as for `O=C(Nc1cccc(Br)c1)C1CCCC1`, -12.2%. With `COc1ccc(C(=O)CC(=O)C(=O)Nc2ccccc2OC)cc1`, the activity change, less the hit threshold is -10.2%. As for `Cn1cnnc1SCC(=O)NCc1ccccc1`, the activity change, less the hit threshold was -24.1%. As for `CC12CCC(C/C1=N\N=C1\NC(=O)/C(=C\c3ccc(Cl)cc3)S1)C2(C)C` (centres undefined), the figure is 4.4% (active). Then `Oc1c(N=NC(=S)Nc2ccccc2F)c2ccccc2n1Cc1ccccc1F`, with -12.8%; and `CCc1ccc2[nH]c(=O)c(-c3ccccc3)c(O)c2c1`, with -20.4%; and `Cc1ccc(C(=O)NC(=S)N(C)Cc2ccccc2)cc1`, with 7.1% (active). On to `Cc1cc(C(=O)NNC(=O)c2cccs2)nn1C(C)(C)C`, for which the activity change, less the hit threshold is -14.9%. Then `Cc1ccc(/C=C2/C(=N)N3N=C(CC(=O)N4CCCC4)SC3=NC2=O)cc1`, with -19.5%. Then `Cc1cc(NC(=O)CSc2nc(C3CC3)nc3sc(C)c(C)c23)no1`, with 19.9% (active). As for `CC1CCCN(C(=O)COC(=O)c2cc(-c3cccs3)nn2-c2ccccc2)C1` (centres undefined), the figure is -25.5%. Regarding `CCc1ccc(NC(=S)Nc2cccc(OC)c2)cc1`, the activity change, less the hit threshold was -15.5%. In the case of `CCC(C)c1ccccc1NC(=S)NC(=O)c1ccco1` (centres undefined), the activity change, less the hit threshold is 60.2% (active).

For the compound `Cc1ccc(NC(=O)COc2cccnc2[N+](=O)[O-])cc1S(=O)(=O)N1CCOCC1`, the activity change, less the hit threshold was -18.2%.

As for `O=[N+]([O-])c1ccc(Cl)c(/C=N/Nc2nc(N3CCOCC3)nc(N3CCOCC3)n2)c1`, the activity change, less the hit threshold was -7.2%. As to `CC(C)C12CN3CC(C(C)C)(CN(C1)C31C(=O)Nc3ccccc31)C2=O` (centres undefined), the activity change, less the hit threshold is -24.3%. Then `CC1CN(S(=O)(=O)c2ccc(-c3nc4ccccc4s3)cc2)CC(C)O1` (centres undefined), with -3.8%. As for `COc1ccc(N2CCN(C(=S)NC(=O)c3cccs3)CC2)c([N+](=O)[O-])c1`, the figure is -6.4%. Then `COC(=O)CNc1nc(Cl)nc(Nc2ccc(C)cc2)n1`, with -22.2%; and `CCOc1cc(N2CCCC2)ccc1[N+](=O)[O-]`, with -13.1%; and `Cc1c(C(=O)N/N=C/c2ccccn2)nnn1-c1nonc1N`, with -9.3%.
